SMILES strings stand for the structures.

The target in assay [1] is Mitogen-activated protein kinase kinase kinase kinase 4 (Homo sapiens) (UniProt O95819). Particulars: at 1 µM.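 Further: reported figure is an averaged inhibition value.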
Assay [2] concerns the target Dual specificity mitogen-activated protein kinase kinase 1 (Homo sapiens) (UniProt Q02750). Particulars: at 0.1 µM.
Assay [3] has the same target. Particulars: at 1 µM.
Assay [4] deals with Misshapen-like kinase 1 (Homo sapiens) (UniProt Q8N4C8). Particulars: at 0.1 µM.
Misshapen-like kinase 1 (Homo sapiens), sequence (Q8N4C8 whole entry, looked up): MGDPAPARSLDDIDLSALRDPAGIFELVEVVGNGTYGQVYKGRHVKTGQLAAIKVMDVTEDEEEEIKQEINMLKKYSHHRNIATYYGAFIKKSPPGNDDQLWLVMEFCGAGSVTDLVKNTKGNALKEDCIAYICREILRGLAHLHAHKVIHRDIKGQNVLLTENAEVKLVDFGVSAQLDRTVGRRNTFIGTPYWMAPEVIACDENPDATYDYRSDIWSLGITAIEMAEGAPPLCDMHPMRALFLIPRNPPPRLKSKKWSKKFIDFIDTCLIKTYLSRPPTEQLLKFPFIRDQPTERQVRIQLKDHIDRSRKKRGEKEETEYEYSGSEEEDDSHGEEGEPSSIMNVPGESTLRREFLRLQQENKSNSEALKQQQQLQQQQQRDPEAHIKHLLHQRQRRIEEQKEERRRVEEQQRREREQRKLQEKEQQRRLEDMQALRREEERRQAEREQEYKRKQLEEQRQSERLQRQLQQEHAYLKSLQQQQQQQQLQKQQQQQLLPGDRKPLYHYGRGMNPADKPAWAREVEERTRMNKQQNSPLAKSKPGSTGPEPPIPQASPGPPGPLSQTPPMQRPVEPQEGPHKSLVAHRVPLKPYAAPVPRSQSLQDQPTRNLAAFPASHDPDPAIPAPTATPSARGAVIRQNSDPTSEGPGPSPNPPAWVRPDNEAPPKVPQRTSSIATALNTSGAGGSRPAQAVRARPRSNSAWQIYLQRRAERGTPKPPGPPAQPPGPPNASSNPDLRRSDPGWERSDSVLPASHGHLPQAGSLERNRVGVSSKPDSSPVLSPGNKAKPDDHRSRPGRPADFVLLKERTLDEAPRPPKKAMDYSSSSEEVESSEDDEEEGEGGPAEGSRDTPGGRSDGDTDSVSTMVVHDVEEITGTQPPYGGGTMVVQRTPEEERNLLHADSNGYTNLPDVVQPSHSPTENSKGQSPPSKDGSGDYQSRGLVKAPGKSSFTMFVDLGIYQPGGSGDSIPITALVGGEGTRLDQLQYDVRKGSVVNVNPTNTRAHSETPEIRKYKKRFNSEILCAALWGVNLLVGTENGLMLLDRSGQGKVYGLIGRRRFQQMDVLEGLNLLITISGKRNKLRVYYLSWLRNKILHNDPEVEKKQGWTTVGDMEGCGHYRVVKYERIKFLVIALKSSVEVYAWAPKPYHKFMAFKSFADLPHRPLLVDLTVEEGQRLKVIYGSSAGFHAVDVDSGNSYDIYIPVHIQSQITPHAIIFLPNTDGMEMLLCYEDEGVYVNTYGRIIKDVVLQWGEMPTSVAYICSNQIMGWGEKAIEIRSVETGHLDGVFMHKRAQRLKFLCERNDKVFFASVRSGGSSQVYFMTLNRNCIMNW
For assay [5] the target is unchanged. Particulars: at 1 µM.
The target in assay [6] is T1, Serine/threonine-protein kinase 4 (Homo sapiens) (UniProt Q13043).
T1 sequence (whole entry): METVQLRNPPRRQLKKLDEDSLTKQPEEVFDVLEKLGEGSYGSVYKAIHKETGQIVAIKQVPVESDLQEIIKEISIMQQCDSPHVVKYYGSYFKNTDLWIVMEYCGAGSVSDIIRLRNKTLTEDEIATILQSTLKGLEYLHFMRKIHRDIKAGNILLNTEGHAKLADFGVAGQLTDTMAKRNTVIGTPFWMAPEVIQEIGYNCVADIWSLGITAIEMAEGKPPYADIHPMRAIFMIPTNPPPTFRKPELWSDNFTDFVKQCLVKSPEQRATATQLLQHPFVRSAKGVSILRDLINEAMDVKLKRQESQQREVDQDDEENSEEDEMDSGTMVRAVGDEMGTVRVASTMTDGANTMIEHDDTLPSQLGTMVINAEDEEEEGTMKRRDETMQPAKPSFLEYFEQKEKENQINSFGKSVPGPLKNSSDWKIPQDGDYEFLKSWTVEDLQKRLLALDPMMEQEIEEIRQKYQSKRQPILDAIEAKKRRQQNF
Particulars: at 0.1 µM.

Assay [7] deals with T1, Serine/threonine-protein kinase 4 (Homo sapiens). Particulars: at 1 µM.
Assay [8] deals with T2, Serine/threonine-protein kinase 3 (Homo sapiens) (UniProt Q13188).
T2 sequence (whole entry): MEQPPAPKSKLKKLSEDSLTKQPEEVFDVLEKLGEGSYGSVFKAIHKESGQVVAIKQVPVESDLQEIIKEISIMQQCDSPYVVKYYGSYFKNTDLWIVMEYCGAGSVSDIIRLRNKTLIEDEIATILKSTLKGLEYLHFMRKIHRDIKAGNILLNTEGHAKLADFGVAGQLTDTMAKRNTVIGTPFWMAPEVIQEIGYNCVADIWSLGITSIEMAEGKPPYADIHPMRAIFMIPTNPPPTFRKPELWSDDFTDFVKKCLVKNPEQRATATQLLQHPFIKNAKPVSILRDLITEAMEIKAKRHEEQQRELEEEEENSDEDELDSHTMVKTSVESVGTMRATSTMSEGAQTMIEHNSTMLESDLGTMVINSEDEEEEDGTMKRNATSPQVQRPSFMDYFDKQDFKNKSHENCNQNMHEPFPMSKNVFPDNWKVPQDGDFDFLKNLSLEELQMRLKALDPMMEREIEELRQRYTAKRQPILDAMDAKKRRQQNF
Particulars: at 0.1 µM.

Assay [9] addresses T2, Serine/threonine-protein kinase 3 (Homo sapiens). Particulars: at 1 µM.
The target of assay [10] is Serine/threonine-protein kinase 26 (Homo sapiens) (UniProt Q9P289). Particulars: at 0.1 µM.
Serine/threonine-protein kinase 26 (Homo sapiens), sequence (Q9P289 2-416 limits assumed): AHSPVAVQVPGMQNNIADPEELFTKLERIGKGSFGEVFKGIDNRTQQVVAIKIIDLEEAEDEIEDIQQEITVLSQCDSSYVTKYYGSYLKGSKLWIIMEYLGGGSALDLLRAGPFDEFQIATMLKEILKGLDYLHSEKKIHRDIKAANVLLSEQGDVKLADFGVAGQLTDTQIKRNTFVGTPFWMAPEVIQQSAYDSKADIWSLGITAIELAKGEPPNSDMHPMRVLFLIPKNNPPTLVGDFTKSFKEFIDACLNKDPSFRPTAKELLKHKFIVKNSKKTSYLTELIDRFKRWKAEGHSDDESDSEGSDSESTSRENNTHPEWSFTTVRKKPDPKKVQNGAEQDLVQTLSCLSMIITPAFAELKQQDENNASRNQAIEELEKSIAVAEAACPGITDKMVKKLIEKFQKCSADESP

Dual specificity mitogen-activated protein kinase kinase 1 (Homo sapiens), sequence (Q02750 whole entry): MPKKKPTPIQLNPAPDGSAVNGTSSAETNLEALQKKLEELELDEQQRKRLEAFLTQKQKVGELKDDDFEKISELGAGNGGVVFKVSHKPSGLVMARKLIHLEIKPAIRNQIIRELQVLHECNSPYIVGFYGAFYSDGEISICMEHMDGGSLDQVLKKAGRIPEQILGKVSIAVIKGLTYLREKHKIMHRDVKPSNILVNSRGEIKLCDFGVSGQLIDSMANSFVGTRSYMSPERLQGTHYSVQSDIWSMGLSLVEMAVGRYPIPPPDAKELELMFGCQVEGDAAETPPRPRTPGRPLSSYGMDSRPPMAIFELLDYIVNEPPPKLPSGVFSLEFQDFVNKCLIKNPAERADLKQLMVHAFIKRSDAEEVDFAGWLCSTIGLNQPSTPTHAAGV
Mitogen-activated protein kinase kinase kinase kinase 4 (Homo sapiens), sequence (O95819 2-1239 limits assumed): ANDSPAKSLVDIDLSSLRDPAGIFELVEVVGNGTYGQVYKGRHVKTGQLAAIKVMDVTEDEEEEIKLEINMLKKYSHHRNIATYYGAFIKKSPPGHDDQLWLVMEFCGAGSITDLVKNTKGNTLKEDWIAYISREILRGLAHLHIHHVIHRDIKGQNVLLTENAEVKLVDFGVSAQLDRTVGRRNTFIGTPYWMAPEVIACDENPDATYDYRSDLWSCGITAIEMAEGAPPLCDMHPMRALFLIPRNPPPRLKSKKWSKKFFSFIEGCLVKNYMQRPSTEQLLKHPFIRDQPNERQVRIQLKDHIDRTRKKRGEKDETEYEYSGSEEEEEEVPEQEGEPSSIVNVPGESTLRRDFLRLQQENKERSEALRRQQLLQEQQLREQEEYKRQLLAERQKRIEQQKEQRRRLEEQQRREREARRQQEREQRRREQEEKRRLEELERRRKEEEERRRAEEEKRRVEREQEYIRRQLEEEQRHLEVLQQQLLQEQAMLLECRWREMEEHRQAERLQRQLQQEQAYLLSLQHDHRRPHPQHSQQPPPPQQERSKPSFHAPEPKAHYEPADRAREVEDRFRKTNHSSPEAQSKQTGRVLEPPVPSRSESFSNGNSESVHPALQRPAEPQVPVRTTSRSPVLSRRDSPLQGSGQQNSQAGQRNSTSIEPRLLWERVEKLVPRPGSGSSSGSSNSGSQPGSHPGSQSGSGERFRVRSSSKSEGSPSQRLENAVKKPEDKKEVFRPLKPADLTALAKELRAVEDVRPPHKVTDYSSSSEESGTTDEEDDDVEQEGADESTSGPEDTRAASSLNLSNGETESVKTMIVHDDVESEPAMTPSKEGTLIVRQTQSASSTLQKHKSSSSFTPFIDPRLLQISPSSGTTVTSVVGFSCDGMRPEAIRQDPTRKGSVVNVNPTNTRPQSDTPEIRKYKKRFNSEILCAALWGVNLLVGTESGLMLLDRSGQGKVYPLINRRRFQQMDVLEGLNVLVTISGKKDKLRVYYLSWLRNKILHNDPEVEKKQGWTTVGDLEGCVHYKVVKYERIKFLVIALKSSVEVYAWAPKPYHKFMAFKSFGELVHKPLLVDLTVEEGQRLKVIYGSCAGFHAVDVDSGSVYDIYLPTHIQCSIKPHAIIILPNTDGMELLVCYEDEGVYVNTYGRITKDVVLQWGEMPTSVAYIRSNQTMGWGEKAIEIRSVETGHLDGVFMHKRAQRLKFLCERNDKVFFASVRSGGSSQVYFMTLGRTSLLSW

Regarding `Cc1nnc(-c2ccc(C)c(-c3ccc(C(=O)Nc4cccc(C#N)c4)cc3)c2)o1`, the inhibition (in general, the relative decrease from the control value, in per cent) in [1] was found to be 10.6%; in assay [2], 2.51%; in [3] it was 1.55%; in assay [4], 4.46%; in [5], 9.13%; in assay [6], 1.52%. The inhibition in assay [7] is 6%; in assay [8] it was 2.65%; in [9], 6.4%; in assay [10], -1.07%.

Turning to `CC1=C(C(=O)Nc2ccc3[nH]ncc3c2)C(c2ccc(Cl)c(Cl)c2)CC(=O)N1` (stereo not given), the inhibition was determined as 3.96% in assay [1]; 4.74% in [2]; 30.5% in assay [3]; 1.68% in assay [4]; 1.98% in [5]; 1.25% in assay [6]. In addition, the inhibition is 4.28% in assay [7], 1.27% in [8], 2.63% in [9] and -1.2% in [10].

With `NC(=O)c1ccc(-c2nc(-c3ccccn3)c(-c3ccc4c(c3)OCO4)[nH]2)cc1`, the inhibition is 5.75% in assay [1]; 3.95% in assay [2]; 3.52% in [3]; 2.63% in assay [4]; 7.53% in [5]; 3.9% in assay [6]. In addition, the inhibition in [7] is 3.51%; in [8], 4.2%; in assay [9] it was 3.42%; in [10], -0.92%.

In the case of `CCn1c(-c2nonc2N)nc2cnc(Oc3cccc(NC(=O)c4ccc(OCCN5CCOCC5)cc4)c3)cc21`, the inhibition came to 13.2% in assay [1]; 3.5% in assay [2]; 3.8% in [3]; 6.17% in assay [4]; 12.5% in assay [5]; 2.14% in assay [6]. The inhibition in [7] was 3.43%; in assay [8], 2.3%; in assay [9], 3.84%; in assay [10] it was -1.24%.

As for `NC(=O)c1cccc(Nc2nccc(Nc3cccc4[nH]ncc34)n2)c1`, the inhibition in assay [1] is 39.2%; in [2] it was -4%; in assay [3], 0.69%; in assay [4], 0.64%; in assay [5], 29%; in assay [6], -3.17%. For the same molecule, the inhibition in assay [7] was 13.3%; in assay [8] it was -4.57%; in [9], 6.87%; in [10], -0.32%.

Consider `CS(=O)(=O)CCNCc1ccc(-c2ccc3ncnc(Nc4ccc(OCc5ccccc5)c(Cl)c4)c3c2)o1`, for which the inhibition in [1] worked out at 3.37%; in assay [2], 1.17%; in [3], 1.86%; in assay [4], 1.93%; in [5] it was 1.65%; in assay [6], 0.89%. The inhibition in assay [7] was 2.54%; in [8], -1.21%; in assay [9], 0.47%; in assay [10], 0.75%.

For `COc1cc2ncn(-c3cc(O[C@@H](C)c4ccccc4Cl)c(C(N)=O)s3)c2cc1OC`, the inhibition in [1] was found to be 32%; in assay [2] it was 4.3%; in assay [3] it was 3.99%; in assay [4] it was 9.25%; in assay [5], 28.5%; in assay [6], 8.63%. Also, the inhibition was 40.3% in assay [7], 11.8% in assay [8], 34.8% in assay [9] and -3.61% in assay [10].

`O=C1NC(=O)C(c2cccc(Cl)c2)=C1Nc1ccc(O)c(Cl)c1`: the inhibition in [1] worked out at 7.19%; in assay [2], 0.81%; in assay [3], 7.65%; in [4], 2.81%; in [5], 7.79%; in assay [6], 33.6%. Moreover, the inhibition in [7] came out at 75.2%; in [8], 24.3%; in [9], 66.8%; in assay [10], 1.93%.

Consider `CCn1c(-c2nonc2N)nc2c(N3CCCC3)nccc21`, for which the inhibition in [1] is 2.78%; in assay [2] it was -2.28%; in [3] it was -2.11%; in assay [4], 0.71%; in assay [5], 2.4%; in assay [6] it was -1.49%. Besides, the inhibition is -1.2% in assay [7], -2.05% in assay [8], 0.3% in [9] and 0.47% in assay [10].

On to `CCn1c(-c2nonc2N)nc2c(C#CC(C)(C)O)nc(CN3CCCC3)cc21`, for which the inhibition in assay [1] is 1.37%; in assay [2] it was 0.73%; in assay [3], -0.46%; in assay [4] it was 2.4%; in assay [5], 0.35%; in assay [6], -1.15%. Moreover, the inhibition in [7] was 0.25%; in [8] it was -2.44%; in [9], -2.27%; in assay [10], -0.36%.

With `COc1ccccc1Nc1ncc(-c2ccccc2)o1`, the inhibition in [1] amounted to 26.2%; in [2], 4.67%; in assay [3], 3.89%; in assay [4], 6.62%; in [5], 17.3%; in assay [6], 3.93%. The inhibition was 5.16% in [7], 6.13% in [8], 7.36% in [9] and -1.34% in assay [10].

`Nc1ncnc2occ(-c3ccc(NC(=O)Nc4cccc(C(F)(F)F)c4)cc3)c12`: the inhibition was determined as 12.3% in assay [1]; 4.53% in [2]; 4.91% in assay [3]; 3.8% in [4]; 8.17% in [5]; 5.73% in assay [6]. The inhibition is 15.6% in assay [7], 5.7% in [8], 13.3% in assay [9] and -2.6% in assay [10].

Regarding `COc1cc(C=NNc2ncnc3c2cnn3-c2ccccc2)ccc1O`, the inhibition in assay [1] is 70.6%; in [2], 1.68%; in [3], 1.06%; in assay [4], 24%; in [5], 64.7%; in assay [6], 2.58%. The inhibition in assay [7] came out at 11.5%; in [8], 3.41%; in assay [9], 6.24%; in assay [10], 1.85%.

As to `CS(=O)(=O)Nc1ccc(N/C=C2\C(=O)Nc3ccccc32)cc1`, the inhibition in assay [1] is 73%; in assay [2], -3.18%; in assay [3], -0.2%; in assay [4] it was 11.8%; in [5] it was 63.8%; in [6] it was 6.72%. The inhibition in assay [7] was 51.9%; in assay [8], -0.42%; in assay [9], 24.6%; in [10] it was 0.42%.

Take `COc1ccc(-c2ccncc2)cc1C(N)=O`: the inhibition came out at 11.4% in assay [1]; 4.89% in assay [2]; 4.05% in [3]; 6.61% in assay [4]; 8.92% in assay [5]; 3.27% in assay [6]. The inhibition in [7] is 7.82%; in [8] it was 4.87%; in assay [9], 6.68%; in assay [10], -1.91%.

As to `CS(=O)(=O)CCN(CC#N)Cc1ccc(-c2ccc3ncnc(Nc4ccc(OCc5cccc(F)c5)c(Cl)c4)c3c2)o1`, the inhibition in [1] came out at 5%; in assay [2], 2.47%; in assay [3], 0.44%; in [4], 3.04%; in assay [5] it was 3.9%; in assay [6], 0.41%. The inhibition in assay [7] was 0.1%; in assay [8] it was 0.67%; in assay [9], 1.66%; in [10], -1.31%.

Regarding `Cc1ccc(C(=O)NC2CCCCC2)cc1-c1ccc(C(=O)NCC2CC2)cc1`, the inhibition in [1] came to 0.87%; in assay [2], 4.37%; in [3], 4.68%; in assay [4], 4.93%; in [5], 1.64%; in assay [6] it was 5.76%. For the same molecule, the inhibition in assay [7] came out at 4.46%; in assay [8], 6.92%; in assay [9], 4.05%; in assay [10], 1.41%.

Consider `[O-][S+]1CCN(Cc2ccc(-c3ccc4ncnc(Nc5ccc(OCc6ccccc6)c(F)c5)c4c3)o2)CC1`, for which the inhibition in assay [1] is -0.28%; in assay [2], 2.4%; in assay [3], 3.03%; in assay [4], 4.17%; in assay [5], 1.42%; in [6], 2.61%. Besides, the inhibition in [7] was 2.36%; in assay [8], 2.82%; in [9], 3.06%; in assay [10] it was -0.81%.

With `COc1cc2ncn(-c3cc(OCc4ccccc4C(F)(F)F)c(C(N)=O)s3)c2cc1OC`, the inhibition in assay [1] stood at 30.1%; in assay [2], 2.39%; in assay [3] it was 2.9%; in assay [4], 7.46%; in assay [5], 25.5%; in assay [6] it was 14.3%. In addition, the inhibition in assay [7] was 55.5%; in [8], 15.2%; in assay [9], 52.8%; in assay [10], -4.21%.

Values taken from ChEMBL document CHEMBL1961873, “Compounds: GSK PKIS; Assays: Nanosyn kinase panel” (2012).
